Results reported in the supplement of paper PMC11732987, “Enantioselective OTUD7B fragment discovery through chemoproteomics screening and high-throughput optimisation” (Communications Chemistry, 2025).

Key:
Assay in all cases: log2 ratio of Biotin-Ahx-Ub-VS probe labelling (fragment/DMSO); higher = less target engagement (more negative = stronger competition), active = hit call of the paper (q ≤ 0.05, log2 ratio ≤ -1)
Details in all cases: compound concentration: 200 uM; treatment time: 3 h
OTUD6B = molecular target: T1, OTUD6B (UniProt Q8N6M0)
T1 sequence (whole entry): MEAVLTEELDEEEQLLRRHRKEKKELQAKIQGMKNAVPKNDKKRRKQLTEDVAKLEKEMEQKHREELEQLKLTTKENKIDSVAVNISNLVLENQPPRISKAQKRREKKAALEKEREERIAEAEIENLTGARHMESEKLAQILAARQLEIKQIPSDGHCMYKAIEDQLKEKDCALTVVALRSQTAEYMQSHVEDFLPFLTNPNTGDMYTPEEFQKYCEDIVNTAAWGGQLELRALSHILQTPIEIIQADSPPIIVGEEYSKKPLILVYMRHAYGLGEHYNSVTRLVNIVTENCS
Outline: (§1)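 The table lists average log2 ratios of fragment over vehicle, from an unpaired t-test on global-median-normalised Spectronaut label-free quantities. Proteins with ≥2 unique peptides were used. Samples were HEK293T lysate (495 µg) treated in triplicate with fragment at 200 µM or vehicle for 3 h, then with Biotin-Ahx-Ub-VS (0.5 µM final) for 1 h, with labelled DUBs NeutrAvidin-enriched and run by diaPASEF LC-MS/MS.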

OTUD7B = molecular target: T2, OTUD7B (UniProt Q6GQQ9)
T2 sequence (whole entry): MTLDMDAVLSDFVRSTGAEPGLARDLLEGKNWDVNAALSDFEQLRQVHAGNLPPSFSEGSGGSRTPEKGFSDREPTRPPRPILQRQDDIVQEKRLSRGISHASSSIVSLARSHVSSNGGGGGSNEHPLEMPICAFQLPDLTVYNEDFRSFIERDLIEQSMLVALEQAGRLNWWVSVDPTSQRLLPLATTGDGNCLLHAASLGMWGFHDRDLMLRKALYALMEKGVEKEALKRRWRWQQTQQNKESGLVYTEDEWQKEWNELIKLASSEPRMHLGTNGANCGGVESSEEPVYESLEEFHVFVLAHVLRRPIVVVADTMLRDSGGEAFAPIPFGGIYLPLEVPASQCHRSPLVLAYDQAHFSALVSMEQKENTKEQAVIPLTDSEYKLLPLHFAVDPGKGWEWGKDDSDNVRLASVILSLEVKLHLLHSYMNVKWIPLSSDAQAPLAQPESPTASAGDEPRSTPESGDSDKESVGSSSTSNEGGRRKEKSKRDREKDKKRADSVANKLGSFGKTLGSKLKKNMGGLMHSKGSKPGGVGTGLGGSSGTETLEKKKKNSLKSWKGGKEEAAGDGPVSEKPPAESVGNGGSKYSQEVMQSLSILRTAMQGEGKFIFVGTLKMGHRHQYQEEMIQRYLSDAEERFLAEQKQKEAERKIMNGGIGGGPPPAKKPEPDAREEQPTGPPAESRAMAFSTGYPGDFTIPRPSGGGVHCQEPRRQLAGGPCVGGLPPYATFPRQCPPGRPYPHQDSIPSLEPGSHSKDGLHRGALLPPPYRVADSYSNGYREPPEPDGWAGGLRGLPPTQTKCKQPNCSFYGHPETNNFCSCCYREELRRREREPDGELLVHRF
Outline: as §1

PRPF8 = PRPF8 (UniProt Q6P2Q9)
Outline: as §1

PSMD7 = molecular target: T3, PSMD7 (UniProt P51665)
T3 sequence (whole entry): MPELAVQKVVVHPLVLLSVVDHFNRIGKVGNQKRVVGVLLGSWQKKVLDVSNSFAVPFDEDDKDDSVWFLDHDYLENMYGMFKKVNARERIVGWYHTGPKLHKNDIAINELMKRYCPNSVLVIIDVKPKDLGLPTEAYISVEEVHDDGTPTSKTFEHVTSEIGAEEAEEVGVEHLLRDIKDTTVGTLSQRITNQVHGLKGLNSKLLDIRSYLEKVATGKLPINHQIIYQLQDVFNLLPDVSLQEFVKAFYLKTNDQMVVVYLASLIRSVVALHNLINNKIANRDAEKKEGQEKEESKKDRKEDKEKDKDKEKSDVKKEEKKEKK
Outline: as §1

UCHL1 = UCHL1 (UniProt P09936)
Outline: as §1

UCHL3 = molecular target: T4, UCHL3 (UniProt P15374)
T4 sequence (whole entry): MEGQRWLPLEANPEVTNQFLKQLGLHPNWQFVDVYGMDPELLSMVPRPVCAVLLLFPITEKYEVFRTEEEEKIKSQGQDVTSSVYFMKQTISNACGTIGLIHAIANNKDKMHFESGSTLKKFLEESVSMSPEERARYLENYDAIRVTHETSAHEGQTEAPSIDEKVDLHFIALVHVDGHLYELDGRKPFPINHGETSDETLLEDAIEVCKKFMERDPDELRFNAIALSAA
Outline: as §1

UCHL5 = molecular target: T5, UCHL5 (UniProt Q9Y5K5)
T5 sequence (whole entry): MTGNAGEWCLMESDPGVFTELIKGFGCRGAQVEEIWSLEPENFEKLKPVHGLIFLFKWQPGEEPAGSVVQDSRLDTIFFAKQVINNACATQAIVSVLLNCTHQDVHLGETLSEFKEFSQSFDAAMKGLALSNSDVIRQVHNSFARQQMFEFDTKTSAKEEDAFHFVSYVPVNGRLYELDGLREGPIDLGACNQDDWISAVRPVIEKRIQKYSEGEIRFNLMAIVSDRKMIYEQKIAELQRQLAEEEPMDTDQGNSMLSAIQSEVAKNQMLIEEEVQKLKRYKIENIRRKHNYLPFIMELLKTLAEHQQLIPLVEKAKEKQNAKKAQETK
Outline: as §1

USP10 = USP10 (UniProt Q14694)
Outline: as §1

USP15 = molecular target: T6, USP15 (UniProt Q9Y4E8)
T6 sequence (whole entry): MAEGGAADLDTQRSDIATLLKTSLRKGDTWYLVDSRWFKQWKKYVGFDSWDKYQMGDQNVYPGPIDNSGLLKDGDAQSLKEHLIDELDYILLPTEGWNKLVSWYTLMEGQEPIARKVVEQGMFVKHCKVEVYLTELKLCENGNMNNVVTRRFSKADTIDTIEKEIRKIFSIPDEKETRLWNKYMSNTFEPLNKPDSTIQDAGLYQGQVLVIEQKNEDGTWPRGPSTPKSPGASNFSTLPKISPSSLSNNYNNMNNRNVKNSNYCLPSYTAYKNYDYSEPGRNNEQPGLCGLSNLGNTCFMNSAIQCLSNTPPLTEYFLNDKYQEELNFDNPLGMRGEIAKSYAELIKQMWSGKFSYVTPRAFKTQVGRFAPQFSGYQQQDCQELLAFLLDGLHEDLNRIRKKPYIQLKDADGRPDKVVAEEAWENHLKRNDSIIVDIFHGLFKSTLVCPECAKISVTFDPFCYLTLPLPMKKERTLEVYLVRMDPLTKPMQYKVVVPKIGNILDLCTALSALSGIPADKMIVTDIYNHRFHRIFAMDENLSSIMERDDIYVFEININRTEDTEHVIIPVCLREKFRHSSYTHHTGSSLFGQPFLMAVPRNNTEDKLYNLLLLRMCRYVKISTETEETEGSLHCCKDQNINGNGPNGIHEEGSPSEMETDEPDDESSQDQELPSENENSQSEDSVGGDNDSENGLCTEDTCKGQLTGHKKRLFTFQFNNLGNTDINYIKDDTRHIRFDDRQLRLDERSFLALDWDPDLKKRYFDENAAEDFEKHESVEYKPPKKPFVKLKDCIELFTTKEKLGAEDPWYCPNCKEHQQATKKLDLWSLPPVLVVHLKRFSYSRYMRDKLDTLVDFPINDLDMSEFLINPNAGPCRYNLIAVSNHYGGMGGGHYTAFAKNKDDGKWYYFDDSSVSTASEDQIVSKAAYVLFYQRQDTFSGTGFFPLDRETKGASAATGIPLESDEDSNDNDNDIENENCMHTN
Outline: as §1

USP16 = USP16 (UniProt Q9Y5T5)
Outline: as §1

Measured: log2 ratio of Biotin-Ahx-Ub-VS probe labelling

USP10, sequence (Q14694 whole entry): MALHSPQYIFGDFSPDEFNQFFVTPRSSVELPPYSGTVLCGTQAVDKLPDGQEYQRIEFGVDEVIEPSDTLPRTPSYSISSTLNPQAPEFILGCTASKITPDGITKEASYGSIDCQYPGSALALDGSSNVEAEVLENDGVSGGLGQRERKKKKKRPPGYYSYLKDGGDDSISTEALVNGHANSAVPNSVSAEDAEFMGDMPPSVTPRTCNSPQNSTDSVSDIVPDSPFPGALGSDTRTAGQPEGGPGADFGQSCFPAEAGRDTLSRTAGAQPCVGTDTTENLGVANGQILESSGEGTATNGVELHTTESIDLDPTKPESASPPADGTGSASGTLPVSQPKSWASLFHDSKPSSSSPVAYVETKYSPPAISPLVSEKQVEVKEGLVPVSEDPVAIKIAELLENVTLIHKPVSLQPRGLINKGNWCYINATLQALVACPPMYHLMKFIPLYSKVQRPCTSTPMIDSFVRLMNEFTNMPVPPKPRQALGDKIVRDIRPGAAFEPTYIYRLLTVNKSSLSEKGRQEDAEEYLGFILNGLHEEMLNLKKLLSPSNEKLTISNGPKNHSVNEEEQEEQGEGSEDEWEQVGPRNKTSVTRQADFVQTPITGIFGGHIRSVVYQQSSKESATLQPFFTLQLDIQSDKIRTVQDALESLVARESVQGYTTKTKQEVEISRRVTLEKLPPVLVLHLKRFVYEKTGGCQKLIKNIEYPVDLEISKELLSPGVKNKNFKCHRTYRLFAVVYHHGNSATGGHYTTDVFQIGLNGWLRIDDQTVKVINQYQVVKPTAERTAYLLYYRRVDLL
USP16, sequence (Q9Y5T5 whole entry, looked up): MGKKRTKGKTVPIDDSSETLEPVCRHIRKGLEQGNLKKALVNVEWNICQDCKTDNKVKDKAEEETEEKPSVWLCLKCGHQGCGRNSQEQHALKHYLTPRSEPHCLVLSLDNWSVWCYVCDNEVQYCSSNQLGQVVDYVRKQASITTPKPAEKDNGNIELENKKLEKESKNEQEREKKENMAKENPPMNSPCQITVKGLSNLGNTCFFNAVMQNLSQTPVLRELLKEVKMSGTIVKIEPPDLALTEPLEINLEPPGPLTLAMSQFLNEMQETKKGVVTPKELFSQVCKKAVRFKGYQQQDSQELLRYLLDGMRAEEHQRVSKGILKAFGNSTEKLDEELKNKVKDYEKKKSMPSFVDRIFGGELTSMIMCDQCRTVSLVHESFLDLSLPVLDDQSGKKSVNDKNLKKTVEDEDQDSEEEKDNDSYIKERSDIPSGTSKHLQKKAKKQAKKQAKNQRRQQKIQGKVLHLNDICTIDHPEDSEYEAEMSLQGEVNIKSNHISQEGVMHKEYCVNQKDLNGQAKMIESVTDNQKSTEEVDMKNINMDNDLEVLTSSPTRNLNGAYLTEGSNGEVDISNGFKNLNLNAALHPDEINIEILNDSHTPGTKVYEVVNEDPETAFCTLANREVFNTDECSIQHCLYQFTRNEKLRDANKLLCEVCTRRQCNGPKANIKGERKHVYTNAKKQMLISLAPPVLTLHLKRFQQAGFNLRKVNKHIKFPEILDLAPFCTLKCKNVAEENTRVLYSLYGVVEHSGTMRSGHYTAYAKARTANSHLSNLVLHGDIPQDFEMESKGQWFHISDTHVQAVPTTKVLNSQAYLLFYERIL
UCHL1, sequence (P09936 whole entry, looked up): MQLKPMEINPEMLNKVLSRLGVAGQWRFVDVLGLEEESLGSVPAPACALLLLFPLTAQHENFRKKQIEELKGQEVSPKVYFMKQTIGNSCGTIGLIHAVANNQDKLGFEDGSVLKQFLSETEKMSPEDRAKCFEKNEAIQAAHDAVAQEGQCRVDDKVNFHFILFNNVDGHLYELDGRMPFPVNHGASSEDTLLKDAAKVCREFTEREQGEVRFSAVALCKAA

CC(NC(=O)CCl)c1cc2n(n1)CCCC2.Cl (stereo not given)
inactive: OTUD6B -0.253 | PRPF8 0.0583 | PSMD7 0.0299 | UCHL3 0.315 | UCHL5 -0.121 | USP10 -0.153 | USP15 0.0201 | USP16 -0.211
active: OTUD7B -1.77 | UCHL1 -2.03
